Activity calls are given as the source filed them.
What was measured:
[1] = optical density shifts of acrAB sulA E. coli – strain DRC41, OD650, 48 h, E. coli filamentation inducer project, primary screen (AID 1152); conditions: higher = more signal, called active from +8 up or from −8 down;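 further: E. coli MC1000 strain DRC41 lacking acrAB efflux pump and sulA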
[2] = probe aLefty1 binding on compound microarray – biochemical, small-molecule microarray, 635/667 nm fluorescence, primary screen (AID 1153); conditions: higher = more signal;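 further: score merges spot fluorescence with signal-to-noise ratio from the scanned slide images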
[3] = plasmodial surface anion channel blockers, osmotic lysis – cell-based, P. falciparum Indochina, OD700, 1 h, primary screen (AID 1154); conditions: P. falciparum Indochina infected RBC osmotic lysis, higher = more signal, called active from +8 up or from −8 down
[4] = plasmodial surface anion channel blockers, osmotic lysis – cell-based, P. falciparum Indochina, OD700, 2 h, primary screen (AID 1155);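 further: lysis reports solute entry through the parasite surface anion channel PSAC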; conditions: P. falciparum Indochina infected erythrocytes, higher = more signal, called active from +8 up or from −8 down
[5] = changes in parasitized red cell lysis, either direction – P. falciparum Indochina, OD700, 3 h, PSAC antagonist project, primary screen (AID 1156); conditions: P. falciparum-infected erythrocytes, osmotic lysis, higher = more signal, called active from +8 up or from −8 down
[6] = plasmodial surface anion channel blockers, osmotic lysis – cell-based, P. falciparum Indochina, OD700, 18 h, primary screen (AID 1157); conditions: P. falciparum Indochina infected erythrocytes, osmotic lysis OD700, 18 h; higher = more signal, called active from +8 up or from −8 down
[7] = S6 kinase pathway phospho-S6 level changes – cell-based, A549, cytoblot, luminescence, serum-stimulated, primary screen (AID 1158); conditions: 5 h, higher = more signal;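 further: serum-stimulated A549 lung adenocarcinoma cells; signal is phosphorylated S6 detected by cytoblot immunostaining with HRP secondary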
[8] = biological target: NADPH oxidase 2 (Homo sapiens) (UniProt P04839); assay: compounds shifting NOX2 Amplex Red fluorescence – cell-based, HEK293-NOX2, PMA-stimulated, NOX inhibitor project, primary screen (AID 1159); conditions: 45 min, higher = more signal, called active from +8 up or from −8 down; further: test concentration not given here
[9] = biological target: NADPH oxidase 4 (Homo sapiens) (UniProt Q9NPH5); assay: compounds shifting NOX4 Amplex Red fluorescence – cell-based, HEK293-NOX4, tetracycline-induced, NOX inhibitor project, primary screen (AID 1160); conditions: HEK293-NOX4, Amplex Red H2O2 fluorescence, 45 min; higher = more signal, called active from +8 up or from −8 down
[10] = biological target: NADPH oxidase 5 (Homo sapiens) (UniProt Q96PH1); assay: compounds shifting NOX5 Amplex Red fluorescence – cell-based, HEK293-NOX5, NOX inhibitor project, primary screen (AID 1161); conditions: HEK293-NOX5, ionomycin, 45 min, higher = more signal
NADPH oxidase 5 (Homo sapiens), sequence (Q96PH1 whole entry, looked up): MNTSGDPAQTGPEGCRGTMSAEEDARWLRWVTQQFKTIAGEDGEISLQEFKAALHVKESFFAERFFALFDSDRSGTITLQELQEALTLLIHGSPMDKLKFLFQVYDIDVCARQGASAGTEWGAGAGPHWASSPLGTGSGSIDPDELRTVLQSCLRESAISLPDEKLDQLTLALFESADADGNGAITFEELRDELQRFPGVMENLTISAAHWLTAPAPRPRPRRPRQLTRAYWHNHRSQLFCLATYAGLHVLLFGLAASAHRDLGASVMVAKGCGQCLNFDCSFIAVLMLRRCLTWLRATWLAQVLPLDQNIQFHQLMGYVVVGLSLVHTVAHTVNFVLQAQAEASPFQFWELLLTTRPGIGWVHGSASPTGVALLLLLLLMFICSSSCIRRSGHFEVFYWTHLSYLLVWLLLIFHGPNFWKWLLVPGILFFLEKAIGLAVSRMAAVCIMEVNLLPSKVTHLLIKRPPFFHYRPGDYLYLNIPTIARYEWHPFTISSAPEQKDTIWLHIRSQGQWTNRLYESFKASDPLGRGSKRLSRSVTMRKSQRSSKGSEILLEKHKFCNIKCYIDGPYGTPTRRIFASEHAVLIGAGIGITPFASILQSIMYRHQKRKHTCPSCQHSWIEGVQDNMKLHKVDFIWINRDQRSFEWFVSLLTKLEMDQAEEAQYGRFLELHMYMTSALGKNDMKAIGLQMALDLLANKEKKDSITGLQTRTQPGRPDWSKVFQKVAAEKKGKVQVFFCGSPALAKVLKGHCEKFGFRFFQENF

NADPH oxidase 4 (Homo sapiens), sequence (Q9NPH5 whole entry, looked up): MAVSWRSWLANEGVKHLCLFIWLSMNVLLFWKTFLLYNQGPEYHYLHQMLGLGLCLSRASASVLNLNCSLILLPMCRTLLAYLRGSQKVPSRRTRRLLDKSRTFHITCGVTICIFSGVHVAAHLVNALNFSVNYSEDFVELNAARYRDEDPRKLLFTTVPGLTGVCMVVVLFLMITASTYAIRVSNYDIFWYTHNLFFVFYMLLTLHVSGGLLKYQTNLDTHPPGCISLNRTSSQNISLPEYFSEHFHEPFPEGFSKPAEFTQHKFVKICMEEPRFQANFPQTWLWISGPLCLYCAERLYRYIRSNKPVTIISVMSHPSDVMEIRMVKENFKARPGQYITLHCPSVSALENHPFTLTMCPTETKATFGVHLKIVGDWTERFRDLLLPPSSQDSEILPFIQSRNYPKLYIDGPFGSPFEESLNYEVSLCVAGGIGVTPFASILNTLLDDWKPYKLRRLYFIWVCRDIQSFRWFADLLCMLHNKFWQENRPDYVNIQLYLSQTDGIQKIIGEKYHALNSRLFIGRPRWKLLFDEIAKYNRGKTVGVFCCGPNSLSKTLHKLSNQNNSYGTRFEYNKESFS
NADPH oxidase 2 (Homo sapiens), sequence (P04839 whole entry, looked up): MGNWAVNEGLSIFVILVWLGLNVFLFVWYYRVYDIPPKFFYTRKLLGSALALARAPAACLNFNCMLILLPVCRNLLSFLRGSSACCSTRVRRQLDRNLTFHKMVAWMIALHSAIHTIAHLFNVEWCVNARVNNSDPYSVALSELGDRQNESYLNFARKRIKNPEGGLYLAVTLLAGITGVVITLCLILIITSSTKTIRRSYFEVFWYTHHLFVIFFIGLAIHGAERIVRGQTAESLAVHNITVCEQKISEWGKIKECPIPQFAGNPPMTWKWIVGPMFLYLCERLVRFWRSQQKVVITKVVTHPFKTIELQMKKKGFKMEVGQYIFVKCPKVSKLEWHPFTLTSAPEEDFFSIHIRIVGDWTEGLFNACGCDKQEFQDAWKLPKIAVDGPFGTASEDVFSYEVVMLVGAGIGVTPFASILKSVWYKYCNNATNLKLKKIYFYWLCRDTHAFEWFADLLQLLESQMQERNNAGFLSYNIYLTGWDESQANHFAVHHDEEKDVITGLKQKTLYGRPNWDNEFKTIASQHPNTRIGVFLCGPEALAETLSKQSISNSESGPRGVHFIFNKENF

Structure (SMILES)	z-score [1]	composite z-score [2]	z-score [3]	z-score [4]	z-score [5]	z-score [6]	z-score [7]	z-score [8]	z-score [9]	z-score [10]
COCCOC(=O)N1C(=O)[C@@]2(c3cc(C#CCNC(N)=O)ccc31)[C@H](C(N)=O)[C@H]1C(=O)O[C@H](c3ccccc3)[C@H](c3ccccc3)N1[C@@H]2c1ccccc1OCCO	-0.77 (inactive)	0.0299	6.57 (inactive)	0.793 (inactive)	1.18 (inactive)	0.269 (inactive)	-0.309	1.9 (inactive)	1.37 (inactive)	0.198
CCOC(=O)C1=CC[C@@H](c2ccccc2)N(S(=O)(=O)c2ccc(C)cc2)[C@H]1c1ccccc1	-1.11 (inactive)	0.155	1.97 (inactive)	0.945 (inactive)	0.369 (inactive)	0.24 (inactive)	-0.685	0.18 (inactive)	-0.464 (inactive)	1.75
NC(=O)NCC#Cc1ccc2c(c1)[C@]1(C(=O)N2)[C@H](c2ccccc2OCCO)N2[C@H](c3ccccc3)[C@H](c3ccccc3)OC(=O)[C@H]2[C@@H]1C(=O)O	0.851 (inactive)	-0.278	1.07 (inactive)	-0.525 (inactive)	-1.78 (inactive)	0.0482 (inactive)	0.171	2.78 (inactive)	0.517 (inactive)	-0.123
COc1ccccc1CN1C(=O)c2ccccc2[C@](Cc2ccccc2I)(C(=O)O)[C@@H]1c1ccc(CO)cc1	1.03 (inactive)	0.0366	5.55 (inactive)	1.09 (inactive)	-0.0546 (inactive)	0.426 (inactive)	-0.523	1.03 (inactive)	0.616 (inactive)	0.646
CCOC(=O)C[C@H]1[C@H](OC(=O)c2ccc(C(=O)c3ccccc3)cc2)[C@@H](NC(=O)CC(C)C)c2cc(OCCCO)ccc2N1C(=O)c1ccccc1	-0.804 (inactive)	-0.191	1.06 (inactive)	0.966 (inactive)	-0.416 (inactive)	0.26 (inactive)	-0.163	1.49 (inactive)	0.861 (inactive)	1.24
O=C1O[C@@H](c2ccccc2)[C@@H](c2ccccc2)N2[C@@H](c3ccc(O)cc3)[C@]3(C(=O)Nc4ccc(C#CCCO)cc43)[C@@H](C(=O)N3CCN(c4ncccn4)CC3)[C@H]12	1.81 (inactive)	0.348	1.97 (inactive)	1.01 (inactive)	-0.834 (inactive)	0.516 (inactive)	-0.138	0.941 (inactive)	-0.341 (inactive)	0.594
CCCCC(CC)C(O)C1C=CC2C(=O)N(C)C(=O)C2N1Nc1ccccc1 (stereo not given)	-1.34 (inactive)	0.443	0.755 (inactive)	0.916 (inactive)	-0.0492 (inactive)	0.827 (inactive)	-0.778	-1.45 (inactive)	-3.67 (inactive)	-3.2
